# The list is not random: actives were taken first. Their share in the collection is about 9.5%.
# Pf growth 96h: P. falciparum growth inhibition at 96 hour, primary screen for plastid delayed-death inhibitors | Potency, µM (top dose mostly 28.7 µM), without a hit: at the top dose activity change, negative = inhibition, hits mostly inhibitors | AID 504834 | P. falciparum luciferase reporter growth, 96 h | actives 6.9% (n = 320,000); further: on the % scale 0 is the no-effect control and ±100 the full control effect
#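 Two-generation exposure (96 h) targets delayed-death phenotype. Reporter parasites carrying integrated firefly luciferase, in red cells at 2% hematocrit and 0.05% parasitemia final, kept at 37 C, 5% CO2; luminescence loss indicates inhibition.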
# NS1 function inh: influenza NS1 inhibition; Potency, µM (highest dose often 46.1 µM), inactives show at the top dose activity, positive = more growth; actives 0.4% (n = 270,000); AID 2326; calls by dose curve; further: actives are rising curves; nearly all actives have a fitted effect of over 50% in size
#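 OD600 was taken as the measure of yeast growth restored by compound in an NS1-expressing S. cerevisiae strain. Cells had been washed out of glucose medium and diluted 1:100 into galactose -URA medium, pH 6.0.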
# Pf growth 48h: P. falciparum growth inhibition at 48 hours (one generation). AID 504832. P. falciparum luciferase growth in erythrocytes, 48 h. actives 5.9% (n = 310,000). Potency, µM (top dose mostly 28.7 µM), for the others: at the highest dose activity change, negative = inhibition, hits mostly inhibitors; further: on the % scale 0 is the no-effect control and ±100 the full control effect
#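 Cell-based growth assay: transgenic P. falciparum expressing firefly luciferase, cultured in red cells within RPMI 1640 containing 0.5% w/v Albumax, 24 mM bicarbonate and gentamycin. A drop in luciferase activity indicates inhibition.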
# RE007 growth inh: less growth of the S. pombe RE007 Vpr strain. S. pombe RE007 Vpr strain, BacTiter-Glo ATP luminescence, 24 h. Potency, µM (doses to about 92.2 µM), for inactives: at the top dose activity change, negative = less growth, most hits filed as inhibitors. actives 0.21% (n = 360,000); active means well fitted falling curve with a large enough effect; inconclusive means small, poorly fitted or top-dose-only effect; inactive means no such curve, though single readings can be large or run the other way; further: on the % scale 0 is the no-effect control and ±100 the full control effect; nearly all actives have a fitted effect of over 50% in size
#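 Fission yeast strain RE007, carrying one chromosomally integrated HIV-1 vpr copy, was seeded at OD 0.01 in PMG+AL medium with 23 nL pinned compound. After 24 h at 30 °C and 99% humidity, viability was read by BacTiter-Glo luminescence.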
# SARS PLpro yeast: blocks SARS-CoV papain-like protease in a yeast assay; AID 485353; S. cerevisiae expressing SARS-CoV PLpro, growth rescue; Potency, µM (doses to about 32.9 µM), inactives show at the top dose activity, positive = growth rescue, hits mostly activators; actives 0.19% (n = 330,000); calls by dose curve; further: 0% is about no effect; nearly all actives have a fitted effect of over 55% in size
# * marks the source's active call; other numbers are inactive results; ? = inconclusive; . = no result given; ! = not confirmed by another sample; [ ] = dose if it differs, or a comment. Unless noted, the call rests on the fitted dose curve; in most records, active means well fitted inhibition curve with a large enough effect; inconclusive means small, poorly fitted or top-dose-only effect, or another doubt; inactive means no such curve, though single readings can be large or run the other way. Potency means the concentration at half of the fitted maximal effect.
SMILES,Pf growth 96h,NS1 function inh,Pf growth 48h,RE007 growth inh,SARS PLpro yeast
COc1cc2c(cc1OC)C(C)N(C(=O)Nc1cc(C)cc(C)c1)CC2 (stereo unspecified),?,-4%,?,2%,-1%
O=C(NCCCCc1ccccc1)c1cccc(NC(=O)C2CC2)c1,.,.,.,1%,.
CO[C@@]12[C@@H]3N[C@@H]3CN1C1=C(C(=O)C(N)=C(C)C1=O)[C@@H]2COC(N)=O,.,.,.,-30%,.
COC(=O)CN(C#N)c1nc(NCc2ccccc2)nc(OC)n1,?,12%,9.3µM*,6%,2%
COc1cc(C#Cc2c(-c3cncn3C)n(C)c3ccc(-c4ccc5[nH]ccc5c4)cc23)cc(OC)c1,0.83µM*,.,1.5µM*,-11%,-1%
Cc1ccc2c(c1)c1c3n2CCN(CCC#N)C3CCC1 (stereo unspecified),.,.,.,12%,.
CCOc1ccc(CC(=O)Nc2c3c(nn2C(C)(C)C)CS(=O)(=O)C3)cc1,-24%,1%,-11%,3%,-3%
O=C(Nc1ccccc1Oc1cccnc1)C1CCCN(C/C=C/c2ccc(F)cc2)C1 (stereo unspecified),-3%,-3%,?,6%,?
COc1ccc(O)c(CN2CCCC(C(=O)c3ccccc3SC)C2)c1 (stereo unspecified),16%,1%,5.2µM*,-8%,-2%
N/C(=N\OC(=O)COc1ccccc1)c1ccncc1,86%,-6%,65%,3%,0%
COc1cccc(C2c3[nH]c4ccccc4c3C[C@H]3C(=O)N(C4CCN(Cc5ccccc5)CC4)CC(=O)N23)c1 (stereo partly specified),3.7µM*,2%,4.7µM*,17%,1%
Cc1cc(C)n2nc(SC(C)C(=O)NC3CCCCC3C)nc2n1 (stereo unspecified),-13%,.,-2%,-1%,3%
CCS(=O)(=O)N1CCN(c2ccc(C(=O)NC34CC5CC(CC(C5)C3)C4)cc2[N+](=O)[O-])CC1,5.9µM*,6%,5.9µM*,-15%,6%
OC1c2cc(Cl)cc(Cl)c2N=C2CCCN21 (stereo unspecified),.,.,.,-9%[18.4 µM],.
C#CCOCCOCCOCCNc1nc(N2CCN(C(=O)[C@H]([C@@H](C)CC)n3cc([C@@H](N)Cc4ccc(O)cc4)nn3)CC2)nc(N2CCN(C(=O)[C@H]([C@@H](C)CC)n3cc([C@@H](N)Cc4ccc(O)cc4)nn3)CC2)n1,1.9µM*,2%,1.9µM*,0%,-1%
Cc1cccc2nc(-c3ccccc3)nc(N[C@@H](CO)c3ccccc3)c12,13µM*,.,13µM*,-24%,-81%
CCS(=O)(=O)C1=NN2C(=N)/C(=C\c3ccc(SCc4ccco4)o3)C(=O)N=C2S1,-35%,?,-26%,-6%,-1%
CC(C)NC(=S)N/N=C/c1sc(N2CCCCC2)nc1-c1cccs1,0.83µM*,24%,0%,2%,?
CN1CCN(CC(=O)N2c3ccccc3C(=O)Nc3cccnc32)CC1,15µM*!,-4%,-1%,.,-4%
O=C(CSc1n[nH]c(-c2ccncc2)n1)Nc1ccc(F)cc1,-2%,1%,12%,3%,-3%
CCn1c(CCCc2nc3c([nH]2)c(=O)n(C)c(=O)n3C)nc2c1c(=O)n(C)c(=O)n2C,.,-5%,.,.,.
CC1CCC(NC(=O)c2cc(S(=O)(=O)N3CCCCC3)ccc2N2CCOCC2)CC1 (stereo unspecified),?,.,9.3µM*,-15%,-1%
COc1ccc(C(C)=O)cc1Cn1c(C)c(C(=O)NCCC#N)sc1=O,.,.,.,2%[18.4 µM],.
O=C(c1ccc(F)cc1)C1CCN(CCn2c(=O)[nH]c3ccccc3c2=O)CC1,11µM*,?,6.6µM*,-23%[18.4 µM],-1%
COc1cc(OC)cc(C(=O)N[C@H](C(=O)Nc2nc(-c3cc(OC)ccc3OC)cs2)C(C)C)c1,?,.,-16%,-24%,1%
SMILES,Pf growth 96h,NS1 function inh,Pf growth 48h,RE007 growth inh,SARS PLpro yeast
CSc1nc2ccccc2c(=O)n1C1CCCCC1,1.5µM*,-4%,8%,-22%,-1%
O=C(/C=C/c1ccccc1)Oc1cccc2cccnc12,3.7µM*,-55%,4.7µM*,?,-6%
COC(=O)c1nn(-c2cccc(C)c2)c2nnc(Cc3ccc(C)cc3)c(=O)n12,-12%,4%,16%,-12%,-20%
Cc1ccc(S(=O)(=O)N2CCCN(C(C)c3nc4ccccc4c(=O)[nH]3)CC2)cc1 (stereo unspecified),13µM*,.,?,2%,4%
Cc1cccc(N2C(=O)CC(Sc3nnc(C)s3)C2=O)c1 (stereo unspecified),-8%,-34%,9%,35µM*,-124%
CCSc1ccc([C@@H]2[C@H]3C(=O)N(CC)C(=O)[C@H]3[C@]3(C(=O)OC)CCCCN23)cc1OC,.,.,.,-9%,-5%
Cc1ccc(C)c(NC(=O)Cc2nc(CCl)cs2)c1,?,2%,15µM*,-21%,-7%
Cc1ccc(C(=O)N/C(=C\c2ccc(Cl)cc2)C(=O)NCCN2CCOCC2)cc1,?,4%,-4%,18%,-4%
Nc1nnc(CC(=O)N/N=C\c2cc([N+](=O)[O-])ccc2O)s1,10µM*,-34%,12%,-17%,-4%
CCC(C)NC(=O)CC(C)C (stereo unspecified),-4%,-2%,-19%,7%,0%
N/C(=N\OC(=O)c1ccc(F)cc1)c1ccc(Br)cc1,?,-51%,-62%,-28%,-5%
O=S(=O)(c1cnc(Cl)c(Cl)c1)N1CCN(c2ncccn2)CC1,?,3%,-24%,13%,-2%
CCOC(=O)c1c(C)cc(C)n2c1nc1ccccc12,12µM*,-13%,?,-13%,-7%
O=C(/C=C/c1ccco1)Nc1ccc(-c2nc3ccccc3[nH]2)cc1,12µM*,15%,4.1µM*,22%,8%
C=CCN1C(=O)c2ccc(C(=O)OCC(=O)N3CCN(c4ccccc4)CC3)cc2C1=O,27%,.,9%,2%,0%
CCC(C)(C)n1nnnc1C(c1cc2cc(C)cc(C)c2[nH]c1=O)N1CCCC1 (stereo unspecified),?,?,5.9µM*,18%,-2%
Cc1ccc(C(=O)N[C@@H](C)CN2C3=NC[C@H](Cc4ccccc4)N3C[C@H]2Cc2ccc(O)cc2)cc1Br,1.3µM*,0%,2.1µM*,3%,4%
CC(Sc1ncccn1)C(=O)N1CCc2ccccc21 (stereo unspecified),-1%,.,?,-8%,-1%

# Screening results as filed in PubChem.
